# Assay outcomes deposited in PubChem BioAssay by several laboratories.
# M1 agonist – activates the M1 muscarinic receptor; AID 626; CHO-M1 cells, Fluo-4 calcium fluorescence, agonist mode; stronger effect = higher value; B-score at 10 µM; 64,000 compounds, 3% hits;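 active means fluorescence rise, raw or as B-score row- and column-corrected plate score, outside the 99.7% band of its plate's samples, either direction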
# WNV protease inh – blocks West Nile virus NS2B-NS3 protease activity. P06935. WNV NS2B-NS3 protease, fluorogenic substrate Ex360/Em465; stronger effect = lower value. z-score (concentration not given with the values). 65,000 compounds, 0.18% hits. AID 577; in the data active means z-score below about -3
# mHtt clearance – compounds clearing mutant huntingtin protein. HeLa Exon1htt(103Q)mCFP, aggregate imaging; zero = plate's median compound well. inhibition, % at 1.5 µM. 47,000 compounds, 0.42% hits;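 active means inhibition of aggregate fluorescence above about 70%, also judged a hit by eye on the cell image, limit read from the data, passing the limit was not always enough; inconclusive means no rule stated for this call; inactive means not judged a hit on image review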;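 further: cells exposed to compound for three days before fixation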
# D1 allo mod – allosterically modulates the human D1 dopamine receptor; HEK293 D1, CRE-luciferase, dopamine EC30 potentiation; actives deviate in either direction; B-score at 10 µM; 58,000 compounds, 5.9% hits;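 active means luminescence count or its row- and column-corrected plate score outside the 99.7% band of the plate's sample wells, on either side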
# M1 antagonist – antagonists of rat M1 muscarinic receptor; P08482; CHO-M1 cells, Fluo-4 calcium, ACh EC80 antagonist mode; stronger effect = lower value; B-score at 10 µM; 64,000 compounds, 3.4% hits; AID 628;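 active means calcium fluorescence response, raw or row-and-column corrected B-score, differing from the plate sample mean either way at a set confidence level, mostly lower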
# Target sequence (P08482 whole entry, looked up): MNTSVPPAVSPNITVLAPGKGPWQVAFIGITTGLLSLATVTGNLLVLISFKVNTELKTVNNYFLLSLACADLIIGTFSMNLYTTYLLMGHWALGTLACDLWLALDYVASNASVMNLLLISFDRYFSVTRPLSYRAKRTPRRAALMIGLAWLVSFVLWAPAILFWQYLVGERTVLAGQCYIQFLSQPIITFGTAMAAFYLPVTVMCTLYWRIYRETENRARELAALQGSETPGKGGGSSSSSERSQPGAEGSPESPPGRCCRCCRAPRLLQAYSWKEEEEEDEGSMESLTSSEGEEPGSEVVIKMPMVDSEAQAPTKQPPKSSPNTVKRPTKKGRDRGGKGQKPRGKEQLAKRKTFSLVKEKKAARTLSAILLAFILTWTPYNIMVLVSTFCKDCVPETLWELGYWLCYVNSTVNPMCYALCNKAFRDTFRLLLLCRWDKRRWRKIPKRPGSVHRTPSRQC
# M1 ag confirm – rat M1 muscarinic agonism, confirmation | shares compounds with M1 agonist | AID 1488 | 1,700 compounds, 19% hits | CHO-M1 cells, Fluo-4 calcium fluorescence, agonist mode; actives lie on both sides | fluorescence change (max-min) at 10 µM;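 active means fluorescence change differs from the solvent-only DMSO control mean at a set confidence level in both duplicate runs; inconclusive means differs from solvent-only control mean in just one of two runs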;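 further: an EC20 dose of acetylcholine follows compound addition during the same imaging run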
# M4 ag counter – counter-screen for M1 agonists: activity at rat M4 receptor; shares compounds with M1 agonist; CHO M4/Gqi5 cells, Fluo-4 calcium fluorescence, agonist mode; actives lie on both sides; fluorescence change (max-min) at 10 µM; 1,700 compounds, 9% hits;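 active means fluorescence change differing from the plate's solvent-only control wells at 99.7% confidence in both duplicates, whether higher or lower; inconclusive means differs from solvent controls in only one of two duplicates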
# Hits are given with their value; 0 = inactive; ? = inconclusive; - = no result shown. An excerpt weighted towards active compounds, which were near 8.9% of everything screened.
SMILES,M1 agonist,WNV protease inh,mHtt clearance,D1 allo mod,M1 antagonist,others
CSc1nncc(=O)[nH]1,0,0,-,-,0,
Cc1cccc(N2C(=O)c3cccc4c(N(C)CCO)ccc(c34)C2=O)c1,351,0,0,-,-14,M1 ag confirm=1544;M4 ag counter=1425
Cc1ccc(-c2c3c(=O)n(C)c(=O)n(C)c3c3nnc4ccccc4n23)cc1,0,0,0,0,0,
c1ccc(N2CCN(c3nc4ccccc4n4nnnc34)CC2)cc1,17,0,-,0,0,M1 ag confirm=?;M4 ag counter=?
CCOC(=O)N1CCN(CC(=O)N2c3ccccc3CC2C)CC1 (stereo not given),3.3,0,-,-,0,M1 ag confirm=0;M4 ag counter=0
CN1C(=O)c2cccc(NCCCN3C(=O)c4ccccc4C3=O)c2C1=O,4.8,0,0,0,0,M1 ag confirm=0;M4 ag counter=0
COc1ccc(NC(=O)Cn2nnc(C(N)=O)c2N)c(OC)c1,0,0,0,0,0,
Cc1ccc(OCc2nn3c(-c4n[nH]c5c4CCC5)nnc3s2)cc1,0,0,-,0,0,
CCOc1nc(NCCc2ccc(OC)c(OC)c2)nc(N2CCN(c3ccc(OC)cc3)CC2)n1,-,-,0,-,-,
O=C(Nc1cccc(-c2nc3ccccc3[nH]2)c1)c1cccc(NC(=O)c2ccco2)c1,5.1,0,-,0,0,M1 ag confirm=0;M4 ag counter=0
Cn1c2ccc(Cl)cc2c2nc3ccccc3nc21,18,0,-,0,0,M1 ag confirm=0;M4 ag counter=0
COc1ccc(CCNC(=O)c2ccc3nc(-c4ccco4)c(-c4ccco4)nc3c2)cc1OC,8.5,0,0,0,0,M1 ag confirm=0;M4 ag counter=0
COCCN(C(=O)C(C)C)c1nnc(-c2cccc(C)c2)s1,0,0,0,0,0,
O=C(CSc1nnc2scc(-c3ccccc3)n12)Nc1nsc(-c2ccc(Cl)cc2)n1,0,0,-,0,0,
O=C(CSCc1c(F)cccc1Cl)NCc1ccco1,1.5,0,0,0,0,M1 ag confirm=0;M4 ag counter=0
CCOc1ccc2nc(SCC(=O)NCc3ccco3)sc2c1,0,0,0,0,0,
CN1CC=C2C(C#N)=C(N)C(C#N)(C#N)C(c3cccc(Cl)c3Cl)C2C1 (stereo not given),64,0,-,-4.7,0,M1 ag confirm=243;M4 ag counter=236
O=C(O)c1ccc(CSCc2ccccc2F)o1,6.8,0,0,0,0,M1 ag confirm=0;M4 ag counter=0
O=c1c(-c2nc3ccccc3o2)c2oc3ccccc3n2c2ccccc12,12,0,0,0,-4.7,M1 ag confirm=?;M4 ag counter=0
CCOc1ccc(NC(=O)c2cnsn2)cc1,0,0,-,-4.92,0,
Cc1nc2ccc(NC(=O)N3CCSCC3)cc2nc1C,0,0,0,0,0,
O=C(COc1ccccc1Cl)NCc1ccncc1,0,0,-,0,0,
CC1CCN(CCNC(=O)C2CCCN(S(=O)(=O)c3cccc4nonc34)C2)CC1 (stereo not given),0,0,-,0,0,
O=C(CS(=O)CC(=O)N(CC(=O)NC1CCCC1)C1CCCC1)Nc1ccc(F)cc1 (stereo not given),0,0,0,0,0,
COc1ccc(N2CCN(C(=O)CSc3nnnn3-c3ccc4c(c3)OCCO4)CC2)cc1,-3,0,-,-,0,M1 ag confirm=0;M4 ag counter=?
SMILES,M1 agonist,WNV protease inh,mHtt clearance,D1 allo mod,M1 antagonist,others
c1cncc(Oc2cccc(Oc3cccnc3)c2)c1,0,0,-,0,0,
CC(=O)NC(=O)NC1OC(=O)C(Cl)=C1Cl (stereo not given),0,0,0,0,0,
COCCn1c(=N)c(C(=O)NCc2ccco2)cc2c(=O)n3ccccc3nc21,3.6,0,-,0,0,M1 ag confirm=66;M4 ag counter=0
CC1CN=C(N(C(=O)Nc2ccccc2)c2ccc(S(=O)(=O)N3CCOCC3)cc2)S1 (stereo not given),0,0,-,0,0,
CC(Sc1nnc(-c2ccc(Cl)cc2)n1C)C(N)=O (stereo not given),0,0,-,0,0,
O=C(Nc1cccc2nsnc12)C1CC(=O)N(c2ccccc2)C1 (stereo not given),-2.7,0,0,0,0,M1 ag confirm=?;M4 ag counter=?
Cc1nc2cccc(C(=O)NCc3ccccc3)c2o1,0,0,0,-,0,
COc1ccc(CCN(Cc2cccs2)S(=O)(=O)c2ccc(-n3cnnn3)cc2)cc1OC,4.5,0,0,0,0,M1 ag confirm=?;M4 ag counter=-66
Cc1cc(C)n(-c2nnc3n2N=C(c2ccccc2)CS3)n1,0,0,0,0,0,
CC(=NC(C)C)C1=C(O)CCC1=O,0,0,-,0,0,
COc1ccccc1OCCC(=O)OCCN1C(=O)c2ccccc2C1=O,0,0,0,-,0,
c1ccc2c(c1)nc(N1CCOCC1)c1nnnn12,6.4,0,-,-,0,M1 ag confirm=0;M4 ag counter=0
CCN1CC=C2C(C#N)=C(N)C(C#N)(C#N)C(CCc3ccccc3)C2C1 (stereo not given),32,0,0,0,-2.5,M1 ag confirm=247;M4 ag counter=?
Cc1ccc(C2C(C#N)=C(N)Oc3c2sc2ccccc32)o1 (stereo not given),109,0,-,0,0,M1 ag confirm=165;M4 ag counter=0
COc1ccc(C2C(C(=O)N3CCN(c4ccccc4F)CC3)c3ccccc3C(=O)N2C)cc1 (stereo not given),4.9,-,-,0,0,M1 ag confirm=?;M4 ag counter=?
COc1cc(-c2nnc3sc(-c4ccncc4)nn23)cc(OC)c1OC,0,0,-,0,0,
CCN(CC)C(=O)Cn1nc(C)c2ccccc2c1=O,-,-,0,-,-,
Cc1ccc(OC(C)c2nnc(N)s2)cc1Cl (stereo not given),2.5,0,0,0,0,M1 ag confirm=-20;M4 ag counter=0
Cc1ccc(OCC(=O)N2CCN(c3nnc(-c4ccc(C)cc4)c4ccccc34)CC2)cc1,-,-,0,-,-,
CCc1c(C)nc2ncnn2c1NCCc1ccc(OC)cc1,4.8,0,?,0,-2.8,M1 ag confirm=0;M4 ag counter=?
N=c1c(C(=O)NCc2ccco2)cc2c(=O)n3ccccc3nc2n1Cc1ccc(Cl)cc1,-,0,0,0,-,
O=C(c1ccccc1C(=O)N1CCN(c2ccccc2)CC1)N1CCN(c2ccccc2)CC1,3.7,0,0,0,0,M1 ag confirm=0;M4 ag counter=0
COc1cc(NS(=O)(=O)c2ccc(NC(C)=O)cc2)nc(OC)n1,-,-,0,-,-,
COc1ccc(-c2cc(-c3cc(F)ccc3O)[nH]n2)cc1OC,0,0,0,0,0,
Cc1cc(N2CCOCC2)nc2ccc(NC(=O)CCC(=O)N3CCCC(C)C3)cc12 (stereo not given),0,0,-,0,0,
SMILES,M1 agonist,WNV protease inh,mHtt clearance,D1 allo mod,M1 antagonist,others
Oc1c(/C=N/c2ncn[nH]2)ccc2ccccc12,4.9,0,-,0,0,M1 ag confirm=0;M4 ag counter=?
O=C(Nc1ncnc2c1ncn2C1OC(COC(=O)c2ccccc2)C(F)C1O)c1ccccc1 (stereo not given),2.6,0,0,0,0,M1 ag confirm=0;M4 ag counter=0
CCOC(=O)NC(=O)COC(=O)Cc1cc(OC)c(OC)c(OC)c1,0,0,0,0,0,
O=C(NCc1ccccc1)C1COc2ccccc2O1 (stereo not given),-,-,0,-,-,
CN(CC(=O)Nc1nccs1)S(=O)(=O)c1ccc(F)cc1,0,0,-,0,0,
CC(C)Oc1ccc(Cc2c(O)nc(NCCCN(C)C)[nH]c2=O)cc1,0,0,-,0,0,
Cc1nn(CC(=O)N2CCOCC2)c(=O)c2ccccc12,0,0,0,-,0,
